± gives the standard deviation of the averaged measurements.
Tested on: A549
Test: relative viability (normalised to negative control = 1, bortezomib = 0) (fraction); higher = less cytotoxic
Settings: inflammatory serum-free RHB-A with cytokines + LPS, 5 d + 24 h CellTiter-Blue
[1] = compound 30 nM, GSK126 pretreatment: 5 uM GSK126
[2] = compound 30 nM, GSK126 pretreatment: none (vehicle)
[3] = compound 300 nM, GSK126 pretreatment: 5 uM GSK126
[4] = compound 300 nM, GSK126 pretreatment: none (vehicle)

C=CC(=O)N1CCC[C@@H](n2nc(-c3ccc(Oc4ccccc4)cc3)c3c(N)ncnc32)C1
relative viability [1]: 0.769 ± 0.14 | relative viability [2]: 0.718 ± 0.11 | relative viability [3]: 0.429 ± 0.02 | relative viability [4]: 0.41 ± 0.048

CN(C)c1ccc(-c2nc3ncc(Cl)c(N4CCN(CC(=O)Nc5nccs5)CC4)c3[nH]2)cc1
relative viability [1]: 0.997 ± 0.11 | relative viability [2]: 0.983 ± 0.091 | relative viability [3]: 1.1 ± 0.097 | relative viability [4]: 1.07 ± 0.066

Cn1cc(C2=C(c3ccc(Cl)cc3Cl)C(=O)NC2=O)c2ccccc21
relative viability [1]: 0.787 ± 0.042 | relative viability [2]: 0.778 ± 0.046 | relative viability [3]: 0.695 ± 0.079 | relative viability [4]: 0.802 ± 0.05

O=c1[nH]cc(F)c(=O)[nH]1 [5-Fluorouracil; Fluorouracil]
relative viability [1]: 0.96 ± 0.07 | relative viability [2]: 0.911 ± 0.063 | relative viability [3]: 0.865 ± 0.13 | relative viability [4]: 0.924 ± 0.026

N#Cc1c(O)c2c(-c3ccc(-c4ccccc4O)cc3)csc2[nH]c1=O
relative viability [1]: 0.86 ± 0.15 | relative viability [2]: 0.937 ± 0.13 | relative viability [3]: 0.938 ± 0.18 | relative viability [4]: 0.942 ± 0.11

CO[C@@H](C(=O)N1Cc2[nH]nc(NC(=O)c3ccc(N4CCN(C)CC4)cc3)c2C1)c1ccccc1
relative viability [1]: 0.626 ± 0.07 | relative viability [2]: 0.622 ± 0.05 | relative viability [3]: 0.488 ± 0.032 | relative viability [4]: 0.504 ± 0.058

O=c1[nH]c(=O)n([C@H]2C[C@H](O)[C@@H](CO)O2)cc1F [Floxuridine]
relative viability [1]: 0.895 ± 0.018 | relative viability [2]: 0.886 ± 0.058 | relative viability [3]: 0.903 ± 0.037 | relative viability [4]: 0.908 ± 0.05

C[C@@H]1CCN(C(=O)CC#N)C[C@@H]1N(C)c1ncnc2[nH]ccc12
relative viability [1]: 1.05 ± 0.18 | relative viability [2]: 0.99 ± 0.17 | relative viability [3]: 1.31 ± 0.067 | relative viability [4]: 1.28 ± 0.1

NC(=O)c1ccc(-c2nc(-c3ccccn3)c(-c3ccc4c(c3)OCO4)[nH]2)cc1
relative viability [1]: 0.825 ± 0.08 | relative viability [2]: 0.814 ± 0.1 | relative viability [3]: 0.817 ± 0.073 | relative viability [4]: 0.882 ± 0.1

NC1(c2ccc(-c3nc4ccn5c(=O)[nH]nc5c4cc3-c3ccccc3)cc2)CCC1
relative viability [1]: 0.679 ± 0.074 | relative viability [2]: 0.691 ± 0.063 | relative viability [3]: 0.387 ± 0.011 | relative viability [4]: 0.522 ± 0.067

CC(=O)c1c(C)c2cnc(Nc3ccc(N4CCNCC4)cn3)nc2n(C2CCCC2)c1=O
relative viability [1]: 0.89 ± 0.074 | relative viability [2]: 0.913 ± 0.063 | relative viability [3]: 0.903 ± 0.087 | relative viability [4]: 0.931 ± 0.064

CN(C)Cc1cccc(N=C(c2ccccc2)c2c(O)[nH]c3cc(C(=O)N(C)C)ccc23)c1
relative viability [1]: 0.839 ± 0.14 | relative viability [2]: 0.864 ± 0.16 | relative viability [3]: 0.954 ± 0.16 | relative viability [4]: 1.04 ± 0.16

FC(F)(F)c1ccc(/C=C/c2nc(COc3ccc(CCCCn4ccnn4)cc3)co2)cc1 [Mubritinib (TAK 165)]
relative viability [1]: 0.798 ± 0.028 | relative viability [2]: 0.837 ± 0.061 | relative viability [3]: 0.561 ± 0.081 | relative viability [4]: 0.94 ± 0.011

S=c1[nH]cnc2nc[nH]c12 [Mercaptopurine]
relative viability [1]: 0.9493 ± 0.0049 | relative viability [2]: 0.969 ± 0.053 | relative viability [3]: 0.958 ± 0.067 | relative viability [4]: 0.984 ± 0.011

O=c1ncn2nc(Sc3ccc(F)cc3F)ccc2c1-c1c(Cl)cccc1Cl
relative viability [1]: 0.831 ± 0.12 | relative viability [2]: 0.867 ± 0.11 | relative viability [3]: 1.12 ± 0.12 | relative viability [4]: 1.03 ± 0.16

CC(C)CC(=O)Nc1n[nH]c2c1CN(C(=O)C1CCN(C)CC1)C2(C)C
relative viability [1]: 0.84 ± 0.097 | relative viability [2]: 0.829 ± 0.069 | relative viability [3]: 0.761 ± 0.077 | relative viability [4]: 0.787 ± 0.033

Cn1nnc2c(C(N)=O)ncn2c1=O [Temozolomide]
relative viability [1]: 0.831 ± 0.044 | relative viability [2]: 0.837 ± 0.029 | relative viability [3]: 0.828 ± 0.067 | relative viability [4]: 0.943 ± 0.061

Cc1c(CN2CCN(C(=O)[C@H](C)O)CC2)sc2c(N3CCOCC3)nc(-c3cnc(N)nc3)nc12
relative viability [1]: 0.678 ± 0.048 | relative viability [2]: 0.754 ± 0.063 | relative viability [3]: 0.15 ± 0.033 | relative viability [4]: 0.172 ± 0.013

Cc1c2oc3c(C)ccc(C(=O)N[C@@H]4C(=O)N[C@H](C(C)C)C(=O)N5CCC[C@H]5C(=O)N(C)CC(=O)N(C)[C@@H](C(C)C)C(=O)O[C@@H]4C)c3nc-2c(C(=O)N[C@@H]2C(=O)N[C@H](C(C)C)C(=O)N3CCC[C@H]3C(=O)N(C)CC(=O)N(C)[C@@H](C(C)C)C(=O)O[C@@H]2C)c(N)c1=O [Dactinomycin]
relative viability [1]: -0.00158 ± 0.00097 | relative viability [2]: 0.00574 ± 0.0057 | relative viability [3]: -0.00171 ± 0.00059 | relative viability [4]: 0.00607 ± 0.0081

C/C(=C\c1csc(C)n1)[C@@H]1C[C@@H]2O[C@]2(C)CCC[C@H](C)[C@H](O)[C@@H](C)C(=O)C(C)(C)[C@@H](O)CC(=O)N1 [Ixabepilone]
relative viability [1]: 0.464 ± 0.084 | relative viability [2]: 0.269 ± 0.068 | relative viability [3]: 0.386 ± 0.016 | relative viability [4]: 0.288 ± 0.043

COc1cc([C@@H]2c3cc4c(cc3[C@@H](O[C@@H]3O[C@@H]5CO[C@@H](C)O[C@H]5[C@H](O)[C@H]3O)[C@H]3COC(=O)[C@H]23)OCO4)cc(OC)c1O [Etoposide]
relative viability [1]: 0.938 ± 0.081 | relative viability [2]: 0.935 ± 0.037 | relative viability [3]: 0.985 ± 0.046 | relative viability [4]: 0.845 ± 0.047

Nc1ncn([C@H]2C[C@H](O)[C@@H](CO)O2)c(=O)n1 [5-Aza-2'-deoxycytidine; Decitabine]
relative viability [1]: 0.841 ± 0.15 | relative viability [2]: 0.715 ± 0.17 | relative viability [3]: 0.86 ± 0.18 | relative viability [4]: 0.836 ± 0.13

CN(C)/N=N/c1[nH]cnc1C(N)=O [Dacarbazine]
relative viability [1]: 0.931 ± 0.18 | relative viability [2]: 0.992 ± 0.11 | relative viability [3]: 1.05 ± 0.11 | relative viability [4]: 1.07 ± 0.031

CCOc1cc2ncc(C#N)c(Nc3ccc(F)c(Cl)c3)c2cc1NC(=O)/C=C/CN(C)C [Pelitinib]
relative viability [1]: 0.562 ± 0.038 | relative viability [2]: 0.504 ± 0.012 | relative viability [3]: 0.0719 ± 0.015 | relative viability [4]: 0.0851 ± 0.02

CC(C)(C#N)c1cc(Cn2cncn2)cc(C(C)(C)C#N)c1 [Anastrozole; Arimidex]
relative viability [1]: 0.743 ± 0.051 | relative viability [2]: 0.792 ± 0.039 | relative viability [3]: 0.804 ± 0.086 | relative viability [4]: 0.896 ± 0.04
